Assay [1] is described as follows: AP1 Signaling Pathway (AID 357; active = well fitted curve in either direction with a large enough effect, not every such curve was filed as active; also: % is scaled to controls: 0 for no effect and ±100 for the full control effect). As to conditions: ME-180 AP-1-bla reporter, EGF-induced, beta-lactamase ratio, 5 h; at 17.2 µM (top of the series) unless noted. The procedure, abridged: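 ME-180 cells with beta-lactamase reporter under AP-1 response element, stimulated with EC50 EGF; compounds tested in titration series, 5 h at 37 °C. CCF4 substrate added 2.5 h at room temperature; 460/530 nm emission ratio gave %activity and AC50.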

Assay [2] has as its target Glucocorticoid receptor (Homo sapiens) (UniProt P04150). Briefly: GR-GFP Redistribution (AID 450;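 active = compounds whose dose series gives a full or clear partial fitted curve of increased nuclear translocation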; also: potency is read from the fitted curve at half-maximal effect). Conditions: U2OS GR-GFP nuclear translocation, laser cytometry, 2 h.
The target is the same in assay [3]. Briefly: GR-EFC Redistribution (AID 451; calls by dose curve; also: potency is read from the fitted curve at half-maximal effect). As to conditions: CHO-K1 GR-EFC translocation, beta-gal luminescence, 2 h. The procedure, abridged:
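CHO-K1 cells stably expressing nuclear-localized β-gal enzyme acceptor and GR fused C-terminally to the enzyme donor fragment; ligand-driven nuclear translocation restores β-gal by complementation. Compounds titrated up to 46 uM final, 2 h at 37 °C; luminescence read.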

For assay [4], the target named is 3',5'-cyclic-AMP phosphodiesterase 4B (Homo sapiens) (UniProt Q07343). Nature of the assay: qHTS Assay for Inhibitors of PDE-IV (AID 607; active = well fitted activation curve with a large enough effect in the main read-out, with a control signal flat, not every such curve was filed as active; also: % of control where 0% means no effect). Put shortly:
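Cell-based read-out of cAMP via a modified cyclic nucleotide-gated channel and membrane potential dye (535/590 nm) in HEK293 cells expressing PDE4 endogenously. Compounds tested up to 22.9 uM final; 100 uM RO 20-1724 reference.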
In general terms: In qHTS, concentration-response curves come from the screen itself.

Assay [5] has as its target Guanine nucleotide-binding protein G(i) subunit alpha-1 (Homo sapiens) (UniProt P63096). Nature of the assay: qHTS Assay for Inhibitors of RGS12 GoLoco Motif Activity (Green Fluorophore) (AID 879).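 Also: 0% = labeled peptide with Gαi1 and full inhibition = labeled peptide alone without protein; negative values mean loss of peptide binding seen as reduced polarization.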 Put shortly: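 A drop in FITC polarization marked displacement of the FITC-tagged RGS12 GoLoco peptide (10 nM) from Gαi1 (50 nM). Compounds were incubated 10 min at room temperature in Tris pH 7.5 buffer containing 150 mM NaCl, 0.1 mM GDP and 0.05% NP40; unlabeled peptide titration served as control.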

Assay [6] deals with Cytochrome P450 2C9 (Homo sapiens) (UniProt P11712). Nature of the assay: qHTS Assay for Inhibitors and Substrates of Cytochrome P450 2C9 (AID 883). Also: % is scaled to controls: 0 for no effect and ±100 for the full control effect; nearly all actives have a fitted effect of over 60% in size. Put shortly:
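Human CYP2C9 (10nM) hydroxylated Luciferin-H (100uM, at its KM) to luciferin in 25mM KPO4. Compound was preincubated 10 min at 37C, then NADPH regeneration started a 60 min reaction at 37C. Luminescence was read after detection reagent, normalized to 57uM sulphaphenazole.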

For assay [7], the target named is Cytochrome P450 3A4 (Homo sapiens) (UniProt P08684). Briefly: qHTS Assay for Activators of Cytochrome P450 3A4 (AID 885). Also: nearly all actives have a fitted effect of over 65% in size. The procedure, abridged: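 Luminescent readout of luciferin formed from 25 uM Luciferin-PPXE (KM level) by 20 nM CYP3A4 in 200 mM KPO4, with 60 min NADPH-driven reaction at room temperature after 10 min compound exposure. Ketoconazole (57 uM) defined 100% inhibition.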
Chain of Cytochrome P450 3A4 (Homo sapiens) (P08684 whole entry, looked up): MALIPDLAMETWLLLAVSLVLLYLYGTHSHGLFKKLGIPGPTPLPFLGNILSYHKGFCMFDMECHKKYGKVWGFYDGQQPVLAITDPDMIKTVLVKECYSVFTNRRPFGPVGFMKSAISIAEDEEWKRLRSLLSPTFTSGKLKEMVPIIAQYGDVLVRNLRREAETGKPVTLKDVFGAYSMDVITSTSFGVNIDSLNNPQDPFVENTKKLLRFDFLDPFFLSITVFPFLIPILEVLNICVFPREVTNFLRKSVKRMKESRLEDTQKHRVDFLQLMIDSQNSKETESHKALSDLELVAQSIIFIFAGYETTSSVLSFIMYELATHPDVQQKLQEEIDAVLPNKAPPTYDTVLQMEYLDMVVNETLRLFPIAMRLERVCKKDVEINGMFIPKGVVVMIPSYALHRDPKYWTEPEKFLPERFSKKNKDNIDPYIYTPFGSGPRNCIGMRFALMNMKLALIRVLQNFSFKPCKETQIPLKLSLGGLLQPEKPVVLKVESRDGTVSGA

Assay [8] is described as follows: qHTS Assay for Identification of Small Molecule Agonists for Thrombopoietin (TPO) Signaling Pathway (AID 917). Also: % is scaled to controls: 0 for no effect and ±100 for the full control effect. The procedure, abridged:
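First, Ba/F3 cells with human TPO receptor were held overnight without IL-3. Next, compounds and TPO (26 pM final) were added. After 24 hrs at 37 C, luciferase detection reagent was added and luminescence measured following 10 min at room temperature.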

Assay [9] concerns the target Muscarinic acetylcholine receptor M1 (Rattus norvegicus) (UniProt P08482). Nature of the assay: qHTS Assay for Antagonists of Acetylcholine Muscarinic M1 Receptor: Kinetic Measurement of Intracellular Calcium Response (AID 943). Also: potency is read from the fitted curve at half-maximal effect; nearly all actives have a fitted effect of over 75% in size. The procedure, abridged: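 Antagonism is measured as inhibition of the carbachol-evoked calcium rise in CHO cells transfected with rat M1. Cells are dye-loaded, exposed to compound for 10 min, then stimulated with 100 nM carbachol (EC80).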

The target is the same in assay [10]. Nature of the assay: qHTS Assay for Antagonists of Acetylcholine Muscarinic M1 Receptor: Measurement of IP-One Response (AID 944). Also: potency is read from the fitted curve at half-maximal effect; nearly all actives have a fitted effect of over 75% in size. Put shortly:
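Antagonist mode with rat M1 receptor transfected into CHO cells. Compound is added first for 10 min, carbachol at its EC80 follows for 30 min, and lysis reagents then allow TR-FRET detection of accumulated IP1.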

For assay [11], the target named is Pyruvate kinase (Leishmania mexicana) (UniProt Q27686). Briefly: qHTS Validation Assay for Inhibitors of Leishmania Mexicana Pyruvate Kinase (AID 945).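 Also: 0% = DMSO only neutral control wells.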 The procedure, abridged: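 Eight-point qHTS titrations in triplicate, data normalized to DMSO neutral control. Reaction: 0.2 nM LmPYK E451W mutant, 0.5 mM PEP, 0.1 mM ADP, 7 mM MgCl2, pH 7.2, one hour at room temperature; luminescent ATP detection.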

For assay [12], the target named is Pyruvate kinase PKM (Homo sapiens) (UniProt P14618). Nature of the assay: qHTS Assay for Activators of Human Muscle Pyruvate Kinase (AID 954; active = well fitted curve in the direction sought with a large enough effect, not every such curve was filed as active;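 also: 0% = uninhibited enzyme and -100% = no enzyme or full thiadiazolimine inhibition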). The procedure, abridged:
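ATP production by PKM2 detected via luciferase luminescence after 1 h room-temperature reaction (0.1 nM enzyme, PEP at Km 0.5 mM, ADP 0.1 mM, pH 7.2 imidazole buffer). Inhibition scaled to no-enzyme control; activation referenced to 0.3 nM enzyme wells.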

For assay [13], the target named is Alpha-galactosidase (Coffea arabica) (UniProt Q42656). Nature of the assay: Counterscreen for Glucocerebrosidase Inhibitors: qHTS Assay for Coffee Bean alpha-Galactosidase at pH 4.5 (AID 957).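 Also: plate controls were enzyme alone for no effect and no enzyme for full effect.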 Put shortly: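 Enzyme is added first (2 nM final), then compounds titrated from 0.7 nM to 77 uM, then 80 uM 4-methylumbelliferyl alpha-D-galactopyranoside; after 20 min at room temperature a pH 10 NaOH/glycine stop precedes fluorescence reading at 365/440 nm.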
Chain of Alpha-galactosidase (Coffea arabica) (Q42656 whole entry, looked up): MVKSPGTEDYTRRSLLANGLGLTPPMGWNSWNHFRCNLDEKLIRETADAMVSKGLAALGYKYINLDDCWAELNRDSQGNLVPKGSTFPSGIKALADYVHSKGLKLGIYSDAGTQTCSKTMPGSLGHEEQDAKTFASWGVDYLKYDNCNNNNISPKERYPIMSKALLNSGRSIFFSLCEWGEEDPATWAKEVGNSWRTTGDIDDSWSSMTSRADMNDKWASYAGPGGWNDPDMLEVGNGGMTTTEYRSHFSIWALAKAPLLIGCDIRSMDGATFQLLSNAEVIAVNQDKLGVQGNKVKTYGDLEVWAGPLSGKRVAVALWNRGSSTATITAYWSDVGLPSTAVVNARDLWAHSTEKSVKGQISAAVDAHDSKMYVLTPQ
In general terms: A counterscreen serves to expose hits that act by an unwanted route or on another target.

The target in assay [14] is Alpha-galactosidase A (Homo sapiens) (UniProt P06280). Briefly: Counterscreen for Glucocerebrosidase Inhibitors: qHTS Assay for Human alpha-Galactosidase at pH 4.5 (AID 992). Also: 0% is about no effect. Put shortly:
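Fluorogenic 1536-well qHTS at pH 4.5 (citrate, Tween-20): 2 nM enzyme, 80 uM 4-MU-alpha-galactoside, 20 min room temperature, NaOH/glycine stop. Titration 0.7 nM to 77 uM, data normalized to no-enzyme and full-activity controls, Hill-fitted AC50.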

The target in assay [15] is alpha-glucosidase (Oryza sativa, rice) (UniProt Q653V4). Nature of the assay: Counterscreen for Glucocerebrosidase Inhibitors: qHTS Assay for Rice alpha-Glucosidase at pH 5.0 (AID 997).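 Also: 0% = full activity with enzyme and -100% = basal without enzyme.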 The procedure, abridged: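 Endpoint fluorogenic assay at pH 5.0: compounds (0.7 nM to 77 uM) titrated against 4 nM rice enzyme and 400 uM 4-MU-alpha-glucoside for 20 min at room temperature; NaOH/glycine stop, read ex 365/em 440 nm, Hill-fitted AC50.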

In assay [16] the target is Alpha-galactosidase (Coffea arabica) (UniProt Q42656). Briefly: Counterscreen for Glucocerebrosidase Inhibitors: qHTS Assay for Coffee Bean alpha-Galactosidase at pH 5.9 (AID 998).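 Also: plate controls were uninhibited enzyme for no effect and no-enzyme basal signal for full effect.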 The procedure, abridged: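 In 50 mM citric acid pH 5.9 with 0.005% Tween-20, coffee bean enzyme hydrolyses 80 uM 4-MU alpha-D-galactopyranoside over 20 min at RT. Activity is normalized to controls; AC50 comes from Hill-modelled concentration-response data.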

The target in assay [17] is Cytochrome P450 1A2 (Homo sapiens) (UniProt P05177). Briefly: p450-cyp1a2 (AID 410; calls by dose curve; also: potency is read from the fitted curve at half-maximal effect;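 as to activity change, negative = inhibition: -100% = full effect of reference inhibitor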). Put shortly: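 O-Demethylation of luciferin 6' methyl ether by human CYP1A2 is monitored as luciferase luminescence. Substrate sits at Km (100uM); enzyme is 20nM. Values are scaled to 57 uM furafylline as maximal inhibition.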
Chain of Cytochrome P450 1A2 (Homo sapiens) (P05177 whole entry, looked up): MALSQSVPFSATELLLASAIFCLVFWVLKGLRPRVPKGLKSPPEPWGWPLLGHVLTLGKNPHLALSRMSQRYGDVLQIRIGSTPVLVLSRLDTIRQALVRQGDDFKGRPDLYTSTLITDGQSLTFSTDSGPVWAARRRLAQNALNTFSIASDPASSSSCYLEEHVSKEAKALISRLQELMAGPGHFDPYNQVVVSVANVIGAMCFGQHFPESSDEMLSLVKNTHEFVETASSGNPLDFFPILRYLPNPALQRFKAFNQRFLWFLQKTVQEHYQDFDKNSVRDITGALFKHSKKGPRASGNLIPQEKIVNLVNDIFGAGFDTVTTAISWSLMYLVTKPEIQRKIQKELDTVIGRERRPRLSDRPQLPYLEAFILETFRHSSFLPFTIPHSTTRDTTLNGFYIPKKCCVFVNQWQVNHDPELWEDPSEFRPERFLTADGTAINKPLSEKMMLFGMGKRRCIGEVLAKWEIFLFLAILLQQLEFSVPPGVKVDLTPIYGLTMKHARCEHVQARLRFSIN
The nature of assay [18]: NFAT Signaling Pathway (AID 444; active = well fitted curve in either direction with a large enough effect, not every such curve was filed as active;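 also: carbachol stimulus at about its EC50 of 1 µM final; % is scaled to controls: 0 for no effect and ±100 for the full control effect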). Conditions: Jurkat NFAT-bla M1, carbachol, beta-lactamase ratio, 5 h; at 17.2 µM (top of the series) unless noted. Put shortly: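 Jurkat cells carrying an NFAT-driven β-lactamase reporter and co-transfected muscarinic M1 receptor were treated with compound plus carbachol (1 uM final, an EC50 level) for 5 h at 37 °C. CCF4 loading followed for 1 h at RT; 460/530 nm ratio gave %activity.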

In assay [19] the target is Cytochrome P450 3A4 (Homo sapiens) (UniProt P08684). Nature of the assay: qHTS Assay for Inhibitors and Substrates of Cytochrome P450 3A4 (AID 884). Also: potency is read from the fitted curve at half-maximal effect; nearly all actives have a fitted effect of over 50% in size. Put shortly:
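Luminescent readout of luciferin produced by CYP3A4 (20 nM) dealkylation of Luciferin-PPXE, 25 uM (its KM). NADPH-driven reaction ran 60 min at RT after 10 min compound preincubation; data scaled to 57 uM ketoconazole as 100% inhibition.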

The target of assay [20] is Ubiquitin carboxyl-terminal hydrolase 1 (Homo sapiens) (UniProt O94782). Nature of the assay: Inhibitors of USP1/UAF1: Pilot qHTS (AID 504865). Also: potency is read from the fitted curve at half-maximal effect; nearly all actives have a fitted effect of over 35% in size. The procedure, abridged: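 USP1/UAF1 complex (1nM) preincubated with compound 15 min at room temperature, then Ub-Rho substrate (150nM final) added. Fluorescence read kinetically at 480/540 nm, 6 reads every 60 seconds. Buffer: 50mM HEPES pH 7.8, 0.5mM EDTA, 0.1 mg/ml BSA, 1mM TCEP, 0.01% Tween-20.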

The nature of assay [21]: Stat Signaling Pathway (AID 446; active = well fitted curve in either direction with a large enough effect, not every such curve was filed as active;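 also: ME-180 cervical cancer cells given 40 pM IL-6 alongside compound; SIE-controlled beta-lactamase reporter measured as 460/530 nm FRET emission ratio; % is scaled to controls: 0 for no effect and ±100 for the full control effect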). Put shortly: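 FRET read-out (405 nm excitation, 460/530 nm emission) of a beta-lactamase reporter under a STAT-inducible element in ME-180 cervical carcinoma cells. Cells with compound receive 40 pM IL-6 for 5 h. Values are normalised to AC90 stimulation and AC90 JAK-inhibitor controls.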
Assay [22] has as its target Mitogen-activated protein kinase 10 (Mus musculus) (UniProt Q61831). Briefly: JNK3 AlphaScreen Assay (AID 530; active = well fitted curve in either direction with a large enough effect, not every such curve was filed as active). The procedure, abridged: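 Phosphorylation of biotinylated GST-cJun(1-79) at Ser73 is measured by AlphaScreen proximity luminescence. Enzyme is JNK3 in HepG2 lysates activated with interleukin-1beta and tumor necrosis factor alpha; ATP is 10 uM final.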
(Bead proximity is the source of the signal in Alpha formats.)

Assay [23] addresses Cytochrome P450 2D6 (Homo sapiens) (UniProt P10635). Nature of the assay: qHTS Assay for Inhibitors and Substrates of Cytochrome P450 2D6 (AID 891).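 Also: luciferin methyl ether substrate demethylated by CYP2D6 with NADPH regeneration; % is scaled to controls: 0 for no effect and ±100 for the full control effect; nearly all actives have a fitted effect of over 60% in size.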 The procedure, abridged: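 Luminescent read-out of luciferin formed by 5 nM human CYP2D6 demethylating 30 uM Luciferin-ME EGE (Km level) over 60 min at room temperature after NADPH regeneration addition. Data normalized to full inhibition by 1.43 uM quinidine.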

For assay [24], the target named is Cytochrome P450 2C19 (Homo sapiens) (UniProt P33261). Briefly: qHTS Assay for Inhibitors and Substrates of Cytochrome P450 2C19 (AID 899). Also: % is scaled to controls: 0 for no effect and ±100 for the full control effect; nearly all actives have a fitted effect of over 60% in size. Put shortly:
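Human CYP2C19 (5nM) with Luciferin-H EGE at 10uM (its KM) in 50mM KPO4 was preincubated with compound for 10 min at 37C. NADPH regeneration started a 60 min 37C reaction. Luciferin was read by luminescence, normalized to 57uM ketoconazole.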

A number with no mark means an inactive call. Records with an inconclusive call do not appear. The source made the active and inactive calls. Unless noted, calls follow the shape of the dose curve; as a rule, active = well fitted curve in the direction sought with a large enough effect; inconclusive = small, poorly fitted or top-dose-only effect, or another doubt; inactive = no such curve, though single readings can be large; an effect the other way counts as inactive or inconclusive.

For four compounds, activity change, negative = inhibition, Potency and outcome results are on record in PubChem BioAssay (NCATS).

Chain of Glucocorticoid receptor (Homo sapiens) (P04150 whole entry, looked up): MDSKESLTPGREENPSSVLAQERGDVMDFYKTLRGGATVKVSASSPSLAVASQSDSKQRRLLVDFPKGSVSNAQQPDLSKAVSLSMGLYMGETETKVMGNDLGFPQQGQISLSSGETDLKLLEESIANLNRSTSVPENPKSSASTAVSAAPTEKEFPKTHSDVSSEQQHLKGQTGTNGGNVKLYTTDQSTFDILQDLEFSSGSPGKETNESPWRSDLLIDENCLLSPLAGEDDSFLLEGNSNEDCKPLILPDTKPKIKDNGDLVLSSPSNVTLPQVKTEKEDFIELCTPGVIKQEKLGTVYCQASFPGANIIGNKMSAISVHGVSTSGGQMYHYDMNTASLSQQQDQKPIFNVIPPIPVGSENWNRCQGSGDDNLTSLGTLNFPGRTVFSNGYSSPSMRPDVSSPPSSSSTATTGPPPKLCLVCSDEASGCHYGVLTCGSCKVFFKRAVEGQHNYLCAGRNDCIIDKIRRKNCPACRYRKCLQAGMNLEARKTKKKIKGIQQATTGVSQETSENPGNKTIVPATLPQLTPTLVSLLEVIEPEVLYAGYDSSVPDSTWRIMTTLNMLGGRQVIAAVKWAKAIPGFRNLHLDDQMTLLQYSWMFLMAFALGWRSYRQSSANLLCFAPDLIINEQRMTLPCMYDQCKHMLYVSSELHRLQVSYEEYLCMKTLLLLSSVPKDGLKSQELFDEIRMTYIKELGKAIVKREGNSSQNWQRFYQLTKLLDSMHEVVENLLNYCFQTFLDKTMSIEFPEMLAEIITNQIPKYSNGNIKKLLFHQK
Chain of 3',5'-cyclic-AMP phosphodiesterase 4B (Homo sapiens) (Q07343 whole entry, looked up): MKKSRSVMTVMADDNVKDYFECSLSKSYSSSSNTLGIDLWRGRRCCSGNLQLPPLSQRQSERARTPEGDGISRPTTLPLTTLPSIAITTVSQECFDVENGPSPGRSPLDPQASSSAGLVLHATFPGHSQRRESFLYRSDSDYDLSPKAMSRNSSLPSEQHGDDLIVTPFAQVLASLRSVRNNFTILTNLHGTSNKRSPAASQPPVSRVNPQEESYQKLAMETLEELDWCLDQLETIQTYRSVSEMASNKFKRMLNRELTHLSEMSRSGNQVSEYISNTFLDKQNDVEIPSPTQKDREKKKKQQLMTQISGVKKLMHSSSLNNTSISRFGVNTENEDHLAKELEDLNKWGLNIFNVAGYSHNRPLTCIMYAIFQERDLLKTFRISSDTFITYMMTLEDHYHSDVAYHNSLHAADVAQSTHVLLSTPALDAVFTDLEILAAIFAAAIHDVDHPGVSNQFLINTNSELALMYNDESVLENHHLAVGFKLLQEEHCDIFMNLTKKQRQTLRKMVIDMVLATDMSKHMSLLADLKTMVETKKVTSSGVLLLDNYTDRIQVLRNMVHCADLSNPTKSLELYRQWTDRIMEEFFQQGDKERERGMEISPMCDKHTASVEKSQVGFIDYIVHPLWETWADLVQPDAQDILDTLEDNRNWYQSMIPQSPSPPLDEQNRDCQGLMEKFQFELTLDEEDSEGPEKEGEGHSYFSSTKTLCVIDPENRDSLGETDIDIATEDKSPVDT
Chain of Cytochrome P450 2C9 (Homo sapiens) (P11712 whole entry, looked up): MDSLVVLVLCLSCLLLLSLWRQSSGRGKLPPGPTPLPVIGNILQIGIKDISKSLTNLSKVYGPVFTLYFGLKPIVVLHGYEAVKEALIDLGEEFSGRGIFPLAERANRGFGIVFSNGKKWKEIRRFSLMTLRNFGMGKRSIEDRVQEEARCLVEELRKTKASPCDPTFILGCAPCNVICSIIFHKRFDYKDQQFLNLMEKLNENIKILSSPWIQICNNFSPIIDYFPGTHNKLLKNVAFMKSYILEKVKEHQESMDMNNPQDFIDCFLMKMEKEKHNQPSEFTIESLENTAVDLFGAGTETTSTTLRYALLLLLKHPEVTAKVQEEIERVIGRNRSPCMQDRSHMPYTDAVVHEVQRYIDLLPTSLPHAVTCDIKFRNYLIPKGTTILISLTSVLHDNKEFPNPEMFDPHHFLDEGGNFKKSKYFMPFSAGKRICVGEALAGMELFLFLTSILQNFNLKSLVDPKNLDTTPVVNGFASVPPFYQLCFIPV
Chain of Muscarinic acetylcholine receptor M1 (Rattus norvegicus) (P08482 whole entry, looked up): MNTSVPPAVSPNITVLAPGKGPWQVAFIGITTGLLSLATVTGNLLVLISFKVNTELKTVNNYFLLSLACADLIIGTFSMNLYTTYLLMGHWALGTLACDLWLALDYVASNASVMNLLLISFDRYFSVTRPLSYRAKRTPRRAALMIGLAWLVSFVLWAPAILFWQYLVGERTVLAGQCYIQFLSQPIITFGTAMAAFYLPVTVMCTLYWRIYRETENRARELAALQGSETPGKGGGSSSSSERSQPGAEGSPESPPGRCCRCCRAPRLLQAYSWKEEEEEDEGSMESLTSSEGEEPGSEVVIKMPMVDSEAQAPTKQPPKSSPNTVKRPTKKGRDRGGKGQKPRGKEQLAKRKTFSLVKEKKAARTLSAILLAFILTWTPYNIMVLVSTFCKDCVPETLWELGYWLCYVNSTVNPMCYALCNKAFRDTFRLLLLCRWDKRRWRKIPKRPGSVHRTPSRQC
Chain of Pyruvate kinase PKM (Homo sapiens) (P14618 whole entry, looked up): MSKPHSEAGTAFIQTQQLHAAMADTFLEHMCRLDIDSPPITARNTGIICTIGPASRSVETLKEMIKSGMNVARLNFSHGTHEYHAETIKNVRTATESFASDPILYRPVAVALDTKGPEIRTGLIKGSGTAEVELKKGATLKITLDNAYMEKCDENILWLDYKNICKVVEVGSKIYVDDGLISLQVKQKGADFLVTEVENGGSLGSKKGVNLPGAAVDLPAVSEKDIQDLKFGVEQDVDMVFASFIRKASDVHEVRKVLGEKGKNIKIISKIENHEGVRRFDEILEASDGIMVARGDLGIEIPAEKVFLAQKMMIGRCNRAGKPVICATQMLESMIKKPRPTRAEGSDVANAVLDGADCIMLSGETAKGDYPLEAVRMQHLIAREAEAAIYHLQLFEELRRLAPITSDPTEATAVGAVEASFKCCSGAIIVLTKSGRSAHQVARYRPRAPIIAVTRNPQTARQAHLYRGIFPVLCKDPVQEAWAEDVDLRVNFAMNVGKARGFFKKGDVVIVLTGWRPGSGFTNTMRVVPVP
Chain of Alpha-galactosidase A (Homo sapiens) (P06280 whole entry, looked up): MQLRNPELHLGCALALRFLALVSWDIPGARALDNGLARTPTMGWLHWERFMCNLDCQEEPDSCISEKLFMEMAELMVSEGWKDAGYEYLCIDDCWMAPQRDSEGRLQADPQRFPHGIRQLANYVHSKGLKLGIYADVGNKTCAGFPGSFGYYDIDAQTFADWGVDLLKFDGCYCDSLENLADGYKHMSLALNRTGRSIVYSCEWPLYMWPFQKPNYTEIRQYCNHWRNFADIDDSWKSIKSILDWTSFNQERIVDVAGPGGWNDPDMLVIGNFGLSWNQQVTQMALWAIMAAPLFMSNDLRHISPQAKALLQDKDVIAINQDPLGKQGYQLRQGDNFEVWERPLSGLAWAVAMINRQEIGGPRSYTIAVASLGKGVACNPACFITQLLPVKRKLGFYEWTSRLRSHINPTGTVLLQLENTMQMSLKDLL

For `CN1[C@@H]2CC[C@H]1CC(O[C@@H](c1ccccc1)c1ccccc1N)C2` (stereo not given in full), in assay [1], the activity change, negative = inhibition is 12.1% [at 38 µM]. In addition, the Potency was over 46 µM in assay [2], over 46 µM in [3], 0.0141 µM (active) in assay [9] and 0.0071 µM (active) in assay [10]. For the same compound, the compound was classed as inactive in [4], in [8], in assay [12], in assay [13], in assay [14] and in [15]. The outcome in assay [16] was inactive. Besides, the Potency entry in [5], in [6], in [7] and in assay [11] was “inactive” throughout.
On to `CCCCCC[C@H]1C(=O)O[C@H](C)[C@H](NC(=O)c2cccc(NC=O)c2O)C(=O)O[C@@H](C)[C@H]1OC(=O)CC(C)C`, for which the Potency result in [17] and in assay [7] was “inactive” in each case. Further, in assay [18], the activity change, negative = inhibition was -34.3%. Also, the Potency in [2] was over 20.6 µM; in assay [3], over 20.6 µM; in assay [19], 5.01 µM (active); in assay [20], 28.2 µM (active). The compound was classed as inactive in assay [4].
Regarding `CC1(C)CC(=O)C(C=NCCN2CCN(C(=O)Cc3ccc(F)cc3)CC2)=C(O)C1`, in [1], the activity change, negative = inhibition was -0.912%. In addition, the compound was classed as inactive in [21]. In addition, in [2], the Potency was over 20.6 µM.
Turning to `O=c1cccc2n1C[C@H]1C[C@@H]2CN(CCO)C1`, the Potency was 15.8 µM (active) in assay [17], over 46 µM in assay [2] and over 46 µM in assay [3]. Moreover, the call in [22] and in assay [4] was inactive. The Potency result in assay [6], in [23] and in assay [24] was “inactive” throughout.
